The supplement of paper PMC11732987, “Enantioselective OTUD7B fragment discovery through chemoproteomics screening and high-throughput optimisation” (Communications Chemistry, 2025)

Target: T1, BAP1 (UniProt Q92560)
T1 sequence (whole entry): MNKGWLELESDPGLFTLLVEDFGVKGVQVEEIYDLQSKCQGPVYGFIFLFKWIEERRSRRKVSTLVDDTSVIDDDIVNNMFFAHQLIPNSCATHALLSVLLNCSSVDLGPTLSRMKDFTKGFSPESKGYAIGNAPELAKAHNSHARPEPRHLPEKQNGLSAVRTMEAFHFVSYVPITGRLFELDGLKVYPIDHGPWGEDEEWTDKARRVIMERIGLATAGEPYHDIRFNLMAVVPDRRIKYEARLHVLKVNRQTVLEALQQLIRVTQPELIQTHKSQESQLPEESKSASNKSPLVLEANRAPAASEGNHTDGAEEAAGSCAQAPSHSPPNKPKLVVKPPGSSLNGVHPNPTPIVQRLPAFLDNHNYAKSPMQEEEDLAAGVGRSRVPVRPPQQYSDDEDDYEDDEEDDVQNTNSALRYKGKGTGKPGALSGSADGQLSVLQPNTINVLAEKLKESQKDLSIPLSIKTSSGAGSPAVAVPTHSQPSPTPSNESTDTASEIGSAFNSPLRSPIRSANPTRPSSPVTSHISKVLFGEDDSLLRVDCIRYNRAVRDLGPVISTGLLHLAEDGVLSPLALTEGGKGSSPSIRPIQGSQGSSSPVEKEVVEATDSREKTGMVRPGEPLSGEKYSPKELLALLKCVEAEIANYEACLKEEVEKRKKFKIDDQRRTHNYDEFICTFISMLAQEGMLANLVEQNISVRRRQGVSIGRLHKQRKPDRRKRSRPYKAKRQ
Assay: log2 ratio of Biotin-Ahx-Ub-VS probe labelling (fragment/DMSO); higher = less target engagement (more negative = stronger competition), active = hit call of the paper (q ≤ 0.05, log2 ratio ≤ -1)
Settings: compound concentration: 200 uM; treatment time: 3 h
In short: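 Using Biotin-Ahx-Ub-VS at 0.5 µM final for 1 h, DUBs were labelled in HEK293T lysate (495 µg per sample) that had first been treated in triplicate with fragment at 200 µM or vehicle for 3 h. NeutrAvidin enrichment, LysC and trypsin digestion and diaPASEF LC-MS/MS followed. Spectronaut label-free quantities were global-median-normalised. Values are average log2 fragment/vehicle ratios by unpaired t-test, using proteins with ≥2 unique peptides.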

log2 ratio of Biotin-Ahx-Ub-VS probe labelling, inactive:
Cl.O=C(CCl)N1CCN(Cc2ccccc2)CC1 -0.734, Cc1nc(CN2CCN(C(=O)CCl)CC2)cs1 -0.469, O=C(CCl)Nc1cc(Cl)ccc1C(=O)O -0.0627, CN(C(=O)CCl)c1nc2ccccc2s1 -0.457, CNC(=O)C1CCN(C(=O)CCl)CC1 -0.309, O=C(CCl)N1CCC(C(=O)N2CCCCCC2)CC1 -0.398, C[C@H]1CN(C(=O)CCl)CCN1C(=O)c1cnn(C)c1.Cl -0.356, Cc1ncsc1CCNC(=O)CCl -0.27, Cc1cccc(C(CNC(=O)CCl)N2CCOCC2)c1.Cl (stereo not given) -0.497, Cc1cc(C2CCCN2C(=O)CCl)nn1C.Cl (stereo not given) -0.0558, O=C(CCl)N1CCCC2CCCCC21 (stereo not given) -0.281, CC(O)CC1CCN(C(=O)CCl)CC1 (stereo not given) -0.221, Cc1nc(CC2CCN(C(=O)CCl)CC2)no1 -1.08, CC1Cc2ccccc2N1C(=O)CCl (stereo not given) -0.55, Cl.O=C(CCl)N1CCc2ncncc2C1 -0.732, Cc1ccc(CC(NC(=O)CCl)c2ccccn2)cc1.Cl (stereo not given) -0.525, O=C(CCl)NCC(=O)N1CCCC1 -0.409, Cc1cc(CC(C)NC(=O)CCl)n[nH]1 (stereo not given) -0.509

log2 ratio of Biotin-Ahx-Ub-VS probe labelling, active:
COc1cc(Cl)c(C)cc1NC(=O)CCl -2.01, O=C(CCl)NCCc1cccc2ccccc12 -1.22, CCCn1nccc1NC(=O)CCl -3.06, O=C(CCl)N1CCOC(c2cccc(F)c2)C1 (stereo not given) -1.09, Cc1c(C#N)c(NC(=O)CCl)n(Cc2ccco2)c1C -3.61, CN1C(=O)c2ccc(NC(=O)CCl)cc2C1=O -3.58, CC1(NC(=O)CCl)CCS(=O)(=O)C1 (stereo not given) -1.37, O=C(CCl)NCc1ccc(Cl)cc1 -2.74, O=C(CCl)Nc1ccc(N2CCCC2=O)cc1 -3.73, Cc1cccc(C)c1NC(=O)CCl -3.62, Cc1cccc(NC(=O)CCl)c1C -3.21, Cc1cccc(N2CCC(NC(=O)CCl)C2=O)c1 (stereo not given) -4.17, O=C(CCl)Nc1cccc(C(=O)N2CCSCC2)c1 -3.62, NC(=O)C(Cc1ccccc1)NC(=O)CCl (stereo not given) -2.01, CC(NC(=O)CCl)c1csc(-c2ccccc2)n1.Cl (stereo not given) -3.84, O=C(CCl)N[C@H]1CCS(=O)(=O)c2ccccc21 -2.12, CC(C)n1nccc1NC(=O)CCl -4.23
